Screening results (PubChem BioAssay)
A selection: hits, their analogues and other compounds. The true share with any hit is near 5.3%.
TDP1 inh = qHTS Assay for Inhibitors of Tyrosyl-DNA Phosphodiesterase (TDP1). Tyrosyl-DNA phosphodiesterase 1 (Homo sapiens), Q9NUW8. Potency, µM (doses to about 130 µM), inactives show at the top dose activity change, negative = inhibition, actives largely listed as inhibitors. actives 0.28% (n = 350,000). recombinant TDP1, AlphaScreen DNA substrate cleavage; further: potency means the concentration at half of the fitted maximal effect; on the % scale 0 is the no-effect control and ±100 the full control effect; nearly all actives have a fitted effect of over 40% in size
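Recombinant E. coli-expressed Tdp1 (1 nM) preincubated with compound 15 min at RT, then 5'-biotin/3'-phosphotyrosine-FITC DNA substrate (15 nM) added for 5 min. AlphaScreen beads (10 ug/ml) added, 10 min RT; tyrosine-FITC cleavage read as signal loss.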
BAZ2B block = qHTS Assay for Inhibitors of BAZ2B. Bromodomain adjacent to zinc finger domain protein 2B (Homo sapiens), Q9UIF8. AlphaScreen BAZ2B-H3K14Ac peptide displacement. Potency, µM (series often up to 114 µM), inactives show at the top dose activity change, negative = inhibition, most hits filed as inhibitors. actives 4.4% (n = 360,000); further: potency means the concentration at half of the fitted maximal effect; on the % scale 0 is the no-effect control and ±100 the full control effect; nearly all actives have a fitted effect of over 60% in size
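AlphaScreen displacement: compounds (up to 110uM) incubated 30 min at room temperature with a preformed 50 nM BAZ2B/50 nM biotinylated H3K14Ac peptide complex in PBS pH 7.4 with Tween-20. Donor and acceptor beads at 10 ug/mL final added, 20 min light-protected before reading.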
CtBP-E1A inh = qHTS Assay for Inhibitors of the CtBP/E1A Interaction. AlphaScreen GST-E1A/His-CtBP binding, 1536-well; stronger effect = lower value. activity change, % (concentration not given with the values). actives 0.49% (n = 340,000). AID 651724, 2012; in the data active means activity change below about -65%; inconclusive means mostly about -30% to -63%; further: on the % scale 0 is the no-effect control and ±100 the full control effect
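AlphaScreen with 125 nM GST-E1A and 125 nM His-CtBP (5X stocks) in Tris pH 8.0, 300 mM NaCl, BSA, Tween 20, TCEP. Compounds preincubated 2 h at 37 deg C, then glutathione donor/nickel acceptor beads added for 1 h at 37 deg C in dark.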
HP1b chromo inh = HTS for Inhibitors of HP1-beta Chromodomain Interactions with Methylated Histone Tails; Chromobox protein homolog 1 (Homo sapiens), P83916; AlphaScreen HP1-beta / biotin-H3K9me3 peptide binding; Potency, µM (top dose mostly 114 µM), inactives show at the top dose activity change, negative = inhibition, usual class: inhibitors; actives 0.56% (n = 390,000); further: potency means the concentration at half of the fitted maximal effect; nearly all actives have a fitted effect of over 70% in size
Target sequence (P83916 whole entry, looked up): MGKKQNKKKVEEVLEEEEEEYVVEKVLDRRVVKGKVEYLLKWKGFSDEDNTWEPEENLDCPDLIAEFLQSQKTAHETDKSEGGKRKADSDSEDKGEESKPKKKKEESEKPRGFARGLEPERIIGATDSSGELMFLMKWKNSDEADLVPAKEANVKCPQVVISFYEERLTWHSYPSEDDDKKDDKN
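AlphaScreen: HP1-beta (50 nM) preformed 30 min with biotin-H3(1-18)K9me3 peptide (50 nM) in PBS pH 7.4, 0.01% Tween-20. Compound added for 30 min at RT, then streptavidin donor/nickel chelate acceptor beads (10 ug/mL) for 30 min.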
Six1-Eya2 blk = qHTS Assay for Inhibitors of the Six1/Eya2 Interaction; Homeobox protein SIX1 (Homo sapiens) + Protein phosphatase EYA2 (Homo sapiens), …; AlphaScreen GST-Six1/His-Eya2 binding, biochemical; stronger effect = lower value; activity change, % (no concentration beside the values); actives 0.56% (n = 360,000); in the data active means activity change below about -65%; inconclusive means mostly about -30% to -63%; further: on the % scale 0 is the no-effect control and ±100 the full control effect
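Compounds are tested against tagged Six1 and Eya2 proteins bridged by glutathione donor and nickel acceptor beads; after a one-hour incubation at 37 °C without light, AlphaScreen emission is recorded.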
JMJD2A Tudor inh = qHTS Assay for Inhibitors of JMJD2A-Tudor Domain. AlphaScreen JMJD2A-Tudor / H3K4me3 peptide binding. actives 4.4% (n = 390,000). AID 504339, 2011. Potency, µM (highest dose often 114 µM), for the others: top-dose activity change, negative = inhibition, hits mostly inhibitors. Lysine-specific demethylase 4A (Homo sapiens), O75164; further: potency means the concentration at half of the fitted maximal effect; on the % scale 0 is the no-effect control and ±100 the full control effect; nearly all actives have a fitted effect of over 50% in size
An asterisk follows results filed as active; [ ] = another dose, or the depositor's remark. Unless noted, the call rests on the fitted dose curve; in most records, active means well fitted inhibition curve with a large enough effect; inconclusive means small, poorly fitted or top-dose-only effect; inactive means no such curve, though single readings can be large or run the other way.

Screening COc1ccc2[nH]c(=O)c(-c3nnn(-c4ccc(F)cc4)n3)cc2c1 returned CtBP-E1A inh -1, HP1b chromo inh 65%, Six1-Eya2 blk 0 and JMJD2A Tudor inh inconclusive.
`S=C(NN=C(c1ccccc1)c1ccccn1)N(Cc1ccccn1)Cc1ccccn1` gave CtBP-E1A inh 4, HP1b chromo inh inconclusive, Six1-Eya2 blk -94* and JMJD2A Tudor inh 13µM*.
Screening Oc1oc(-c2ccccc2)nc1C=Nc1ccccc1 returned TDP1 inh 0%, BAZ2B block -12%, CtBP-E1A inh 9, HP1b chromo inh 7%, Six1-Eya2 blk -3 and JMJD2A Tudor inh 89µM*.
For C=C1CCC[C@]2(C)C[C@H]3OC(=O)C(CNCCN(C)C)[C@H]3CC12 (stereo partly drawn) the results were BAZ2B block -7%, CtBP-E1A inh 3, HP1b chromo inh 28%, Six1-Eya2 blk -3 and JMJD2A Tudor inh -17%.
CC(C(=O)N(C)Cc1ccccc1)N1CCN(C/C=C/c2ccccc2)CC1 (stereo not drawn) was read as TDP1 inh -6%, BAZ2B block 35µM*, CtBP-E1A inh -1, HP1b chromo inh inconclusive, Six1-Eya2 blk 33 and JMJD2A Tudor inh 1.6µM*.
Screening O=[N+]([O-])c1ccc(CN2CCCCCC2)cc1 returned BAZ2B block -2%, CtBP-E1A inh 3, HP1b chromo inh 38%, Six1-Eya2 blk -23 and JMJD2A Tudor inh -13%.
`O=[N+]([O-])c1ccc(N/N=C/c2sc(N3CCOCC3)nc2-c2ccccc2)c(S(=O)(=O)Nc2ccccc2Cl)c1` gave TDP1 inh 1%, BAZ2B block inconclusive, HP1b chromo inh -9%, Six1-Eya2 blk -6 and JMJD2A Tudor inh -32%.
`N#Cc1cccnc1N1CCN(C(=O)c2cccc3c2C(=O)c2ccc(-c4ccc(Cl)c(C(F)(F)F)c4)cc2S3(=O)=O)CC1` gave TDP1 inh 3%, CtBP-E1A inh 5, HP1b chromo inh 19%, Six1-Eya2 blk 8 and JMJD2A Tudor inh -24%.
Screening Cc1ccc(N2CCn3c2nc2c3c(=O)n(CCCc3ccccc3)c(=O)n2C)cc1 returned TDP1 inh -1%, BAZ2B block inconclusive, HP1b chromo inh 16% and JMJD2A Tudor inh inconclusive.
`CCNC(=S)NS(=O)(=O)c1ccccc1` gave TDP1 inh 0%, BAZ2B block inconclusive, CtBP-E1A inh 6, HP1b chromo inh -31%, Six1-Eya2 blk 4 and JMJD2A Tudor inh 40µM*.
`Cc1cc(-c2n[nH]c(=S)n2Cc2ccco2)n(C)n1` gave TDP1 inh 2%, BAZ2B block -3%, CtBP-E1A inh 11, HP1b chromo inh 28%, Six1-Eya2 blk 2 and JMJD2A Tudor inh 20µM*.
CCc1ccccc1NC(=O)c1ccc(=O)n(Cc2ccc(F)cc2)c1 was read as TDP1 inh 8%, BAZ2B block 1%, HP1b chromo inh 28%[57 µM] and JMJD2A Tudor inh 5%.
`CC1=C(/C=N/Nc2ccc([N+](=O)[O-])cc2[N+](=O)[O-])C(C)(C)CCC1` gave TDP1 inh 8%, BAZ2B block 3.5µM*, CtBP-E1A inh -12, HP1b chromo inh 8.9µM*, Six1-Eya2 blk -14 and JMJD2A Tudor inh 2.8µM*.
O=C(O)Cn1ccc2ccccc21 was read as BAZ2B block -15%, CtBP-E1A inh 7, HP1b chromo inh 33%, Six1-Eya2 blk 7 and JMJD2A Tudor inh -16%.
For COc1cccc(C(=O)Nc2cc(-c3ccccc3)no2)c1 the results were TDP1 inh -1%, BAZ2B block 3%, HP1b chromo inh 35% and JMJD2A Tudor inh -19%.
